The values that follow come from PubChem BioAssay (EPA / NIEHS).

Activity calls are given as the source filed them. Rule for the calls: active = hit-call score of the fitted dose curve at least 0.9, where 1 is the maximum; inactive = score below 0.9.

The nature of experiment [1]: ATG_E_Box_CIS: Attagene CIS-FACTORIAL HepG2 Assay for human Enhancer Box (E-box) (AID 2282936). Conditions: HepG2 E-box cis-reporter transcription, actives raise or lower the signal. The essentials:
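DMSO served as negative control and baseline for bidirectional fitting. Human hepatoma HepG2 cells, transiently transfected with cis-reporter constructs, were dosed 24 h; reporter mRNA read by RT-PCR and capillary electrophoresis.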

Experiment [2] is described as follows: ATG_M_61_CIS: Attagene CIS-FACTORIAL HepG2 Assay for M61 Transcription Factor (Internal Marker) (AID 2282937). To be noted: HepG2 Attagene CIS-FACTORIAL M61 internal marker reporter; actives raise or lower the signal. The gist of the method: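 HepG2 cells transiently transfected with cis-element-driven multiple reporter transcription units, dosed for 24 h. Reporter mRNA measured by RT-PCR, 6-FAM primer-extension labelling, HpaI digestion and capillary electrophoresis; bidirectional fit versus DMSO baseline.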

The nature of experiment [3]: ATG_EGR_CIS: Attagene CIS-FACTORIAL HepG2 Assay for human Early Growth Response 1 (EGR1) (AID 2282938). Conditions: HepG2 Attagene CIS-FACTORIAL EGR reporter mRNA; actives raise or lower the signal. The gist of the method: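 HepG2 cells transiently transfected with cis-promoter-driven multiplexed reporter transcription units; reporter mRNA measured 24 h after compound dosing by RT-PCR, 6-FAM primer extension, HpaI digestion and capillary electrophoresis. Bidirectional fit versus DMSO baseline.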

Experiment [4] in a line: ATG_M_19_CIS: Attagene CIS-FACTORIAL HepG2 Assay for M19 Transcription Factor (Internal Marker) (AID 2282939). To be noted: HepG2 Attagene CIS-FACTORIAL M19 internal marker reporter; actives raise or lower the signal. The gist of the method: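 Chemical-treated HepG2 (24 h) with MRTU constructs; reporter transcripts detected by fluorescent RT-PCR fragment analysis on capillary electrophoresis. Internal background marker, DMSO as baseline.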

The nature of experiment [5]: ATG_ERE_CIS: Attagene CIS-FACTORIAL HepG2 Assay for Estrogen Response Element (ERE) (AID 2282940). To be noted: HepG2 ERE cis-reporter, Attagene RNA transcript; actives raise or lower the signal. The gist of the method:
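Human liver cells (HepG2) bearing transiently transfected, promoter-regulated reporter units were exposed 24 h. Reporter mRNA induction was detected by capillary electrophoresis of labelled RT-PCR products and fitted bidirectionally to DMSO.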

Experiment [6] is described as follows: ATG_Ets_CIS: Attagene CIS-FACTORIAL HepG2 Assay for human Erythroblast Transformation Specific (ETS) (AID 2282941). Conditions: HepG2 ETS cis-reporter transcription, actives raise or lower the signal. The gist of the method:
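Steps: transfect HepG2 with multiple reporter units; treat compound 24 h; isolate RNA, DNase-treat, reverse-transcribe; PCR-amplify, label with 6-FAM, digest with HpaI; separate by capillary electrophoresis. Activity fitted both directions versus DMSO.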

Experiment [7] has as its target Hepatocyte nuclear factor 3-beta (Homo sapiens) (UniProt Q9Y261). Kind of experiment: ATG_FoxA2_CIS: Attagene CIS-FACTORIAL HepG2 Assay for human Forkhead box A2 (FOXA2) (AID 2282942). Conditions: HepG2 cis-reporter transcription factor activity, 24 h; actives raise or lower the signal. The essentials:
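HepG2 cells transiently transfected with multiple cis-regulated reporter transcription units, dosed for 24 h. Reporter mRNA measured by RT-PCR, 6-FAM labelling, HpaI digestion and capillary electrophoresis; bidirectional fitting against DMSO baseline.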

Experiment [8] is described as follows: ATG_FoxO_CIS: Attagene CIS-FACTORIAL HepG2 Assay for human Forkhead box O (FoxO) (AID 2282943). To be noted: HepG2 Attagene cis-reporter, FoxO element, mRNA; actives raise or lower the signal. The essentials: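 HepG2, transient MRTU transfection (cis element, endogenous TFs). Dose 24 h. TriZol RNA → oligo(dT) RT → PCR → 6-FAM primer extension → HpaI cut → CE. Gain/loss vs DMSO.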

Experiment [9] in a line: ATG_GATA_CIS: Attagene CIS-FACTORIAL HepG2 Assay for human GATA Binding Protein (AID 2282944). Conditions: HepG2 GATA cis-element reporter, Attagene multiplex mRNA; actives raise or lower the signal. The gist of the method:
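Transfected cis-reporter HepG2 cells were treated with chemicals for 24 hours. Total RNA was then converted to cDNA, amplified with reporter-specific primers and analysed by fluorescent capillary electrophoresis, using DMSO-treated wells as baseline.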

A short description of experiment [10]: ATG_GLI_CIS: Attagene CIS-FACTORIAL HepG2 Assay for human Zinc Finger Protein GLI1 (AID 2282945). To be noted: HepG2, Attagene cis-factorial reporter mRNA, GLI element; actives raise or lower the signal. The gist of the method:
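Bidirectional curve fits relative to DMSO, using reporter mRNA levels from RT-PCR plus capillary electrophoresis. Cells were HepG2 transiently carrying cis-regulated reporter constructs, harvested 24 h after dosing.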

Experiment [11] has as its target Bile acid receptor (Homo sapiens) (UniProt Q96RI1). Kind of experiment: ATG_IR1_CIS: Attagene CIS-FACTORIAL HepG2 Assay for human Nuclear Receptor Subfamily 1 Group H Member 4 (NR1H4), IR1 submotif (AID 2282946). Conditions: IR1 reporter transcription, actives raise or lower the signal. The essentials: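 Cells (human HepG2) carry transiently transfected cis-promoter reporter transcription units. Compounds are incubated 24 h, total RNA is reverse-transcribed and amplified, and labelled fragments are resolved by capillary electrophoresis. Curves use DMSO as baseline.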

A short description of experiment [12]: ATG_GRE_CIS: Attagene CIS-FACTORIAL HepG2 Assay for human Glucocorticoid Response Elements (GRE) (AID 2282947). To be noted: HepG2 GRE cis-reporter, Attagene multiplex mRNA; actives raise or lower the signal. The essentials:
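Assay uses human hepatoma HepG2 cells transfected with cis-promoter reporter units, exposed 24 h. mRNA from reporters detected by RT-PCR plus capillary electrophoresis; DMSO serves as negative control and baseline.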

The nature of experiment [13]: ATG_M_32_CIS: Attagene CIS-FACTORIAL HepG2 Assay for M32 Transcription Factor (Internal Marker) (AID 2282949).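 Note: background control marker of the multiplexed CIS panel rather than a real target.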 Conditions: HepG2 Attagene cis-factorial M32 reporter, mRNA; actives raise or lower the signal. The essentials:
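Internal background marker read-out: RT-PCR/capillary electrophoresis fluorescence of reporter transcripts from transiently transfected HepG2 cells after 24 h chemical exposure. Activity fitted bidirectionally relative to DMSO negative control.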

Experiment [14] in a line: ATG_M_06_CIS: Attagene CIS-FACTORIAL HepG2 Assay for M06 Transcription Factor (Internal Marker) (AID 2282950). To be noted: HepG2 Attagene CIS-FACTORIAL M06 internal marker reporter; actives raise or lower the signal. The essentials: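 Cells (HepG2, transiently carrying cis-driven reporter units) receive chemical for 24 h before RNA isolation. Reporter cDNA is PCR-amplified, FAM-labelled by primer extension, HpaI-digested and sized on a capillary analyser.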

Experiment [15] deals with Hypoxia-inducible factor 1-alpha (Homo sapiens) (UniProt Q16665). Kind of experiment: ATG_HIF1a_CIS: Attagene CIS-FACTORIAL HepG2 Assay for human Hypoxia Inducible Factor 1 (HIF1A) (AID 2282951). Conditions: HepG2 Attagene cis-factorial HIF1a reporter transcription; actives raise or lower the signal. The gist of the method: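 HepG2 cells transiently transfected with multiplexed cis-promoter reporter units; reporter mRNA read 24 h after dosing by RT-PCR, 6-FAM primer-extension labelling, HpaI digestion and capillary electrophoresis. Bidirectional fit versus DMSO baseline.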
Hypoxia-inducible factor 1-alpha (Homo sapiens), sequence (Q16665 whole entry, looked up): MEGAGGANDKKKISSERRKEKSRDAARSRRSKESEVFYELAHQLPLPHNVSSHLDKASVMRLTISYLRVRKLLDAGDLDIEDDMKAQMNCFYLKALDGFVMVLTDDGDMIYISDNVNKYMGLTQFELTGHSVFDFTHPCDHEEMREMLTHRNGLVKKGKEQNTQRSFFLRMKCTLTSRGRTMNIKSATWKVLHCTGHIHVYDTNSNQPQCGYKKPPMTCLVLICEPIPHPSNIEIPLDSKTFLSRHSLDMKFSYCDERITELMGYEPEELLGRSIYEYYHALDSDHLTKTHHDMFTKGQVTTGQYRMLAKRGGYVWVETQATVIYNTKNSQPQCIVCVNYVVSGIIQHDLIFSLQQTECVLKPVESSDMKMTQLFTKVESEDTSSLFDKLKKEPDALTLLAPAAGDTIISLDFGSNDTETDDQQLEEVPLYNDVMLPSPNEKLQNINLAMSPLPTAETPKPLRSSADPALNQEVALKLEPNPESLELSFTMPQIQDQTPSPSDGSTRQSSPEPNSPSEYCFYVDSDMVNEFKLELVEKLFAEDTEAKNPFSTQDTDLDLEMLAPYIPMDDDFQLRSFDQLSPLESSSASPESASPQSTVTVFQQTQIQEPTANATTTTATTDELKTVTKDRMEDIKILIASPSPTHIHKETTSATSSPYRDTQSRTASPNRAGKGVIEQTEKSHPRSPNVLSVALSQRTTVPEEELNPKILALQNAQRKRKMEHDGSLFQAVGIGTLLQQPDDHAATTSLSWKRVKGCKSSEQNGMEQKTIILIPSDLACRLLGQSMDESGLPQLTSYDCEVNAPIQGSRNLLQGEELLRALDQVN

Experiment [16] deals with Hepatocyte nuclear factor 6 (Homo sapiens) (UniProt Q9UBC0). The experiment in a line: ATG_HNF6_CIS: Attagene CIS-FACTORIAL HepG2 Assay for human Hepatocyte Nuclear Factor 6 (HNF6) (AID 2282952). Conditions: HepG2 Attagene cis-factorial HNF6 reporter transcription; actives raise or lower the signal. The gist of the method: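 Cells are HepG2 carrying transiently transfected cis-promoter reporter units. Treatment lasts 24 h, after which reporter transcripts are reverse-transcribed, amplified, FAM-labelled and sized by capillary electrophoresis. DMSO serves as baseline.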
Hepatocyte nuclear factor 6 (Homo sapiens), sequence (Q9UBC0 whole entry, looked up): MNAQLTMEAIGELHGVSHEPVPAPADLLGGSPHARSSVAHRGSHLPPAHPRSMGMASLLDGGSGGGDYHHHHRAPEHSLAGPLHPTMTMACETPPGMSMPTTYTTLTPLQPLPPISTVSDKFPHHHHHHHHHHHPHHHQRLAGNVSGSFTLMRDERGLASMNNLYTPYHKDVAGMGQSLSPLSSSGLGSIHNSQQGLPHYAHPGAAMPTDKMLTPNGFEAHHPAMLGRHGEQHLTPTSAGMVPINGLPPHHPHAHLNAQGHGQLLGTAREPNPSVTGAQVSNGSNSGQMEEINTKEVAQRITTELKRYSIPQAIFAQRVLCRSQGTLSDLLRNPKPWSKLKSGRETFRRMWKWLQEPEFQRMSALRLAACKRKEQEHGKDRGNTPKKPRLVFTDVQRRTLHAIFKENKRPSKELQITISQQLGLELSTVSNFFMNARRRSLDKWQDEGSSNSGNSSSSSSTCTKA

Experiment [17] deals with Heat shock factor protein 1 (Homo sapiens) (UniProt Q00613). Kind of experiment: ATG_HSE_CIS: Attagene CIS-FACTORIAL HepG2 Assay for human Heat Shock Transcription Factor 1 (HSE) (AID 2282953). To be noted: HepG2 HSE cis-reporter, Attagene RNA transcription; actives raise or lower the signal. The gist of the method:
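Liver-derived HepG2 cells carry transiently introduced multiple reporter units governed by cis promoters. Reporter RNA measured 24 h post-dose through reverse transcription, PCR amplification, fluorescent labelling and capillary electrophoresis, normalised to DMSO.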

Experiment [18] is described as follows: ATG_MRE_CIS: Attagene CIS-FACTORIAL HepG2 Assay for human Metal Responsive Element (MRE) (AID 2282954). To be noted: HepG2 MRE cis-reporter transcription, Attagene multiplex; actives raise or lower the signal. The essentials:
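After a 24 h chemical exposure, transiently transfected HepG2 cells yield RNA whose reporter sequences are amplified, FAM-labelled and sized by capillary electrophoresis. Curves are fitted bidirectionally relative to DMSO.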

Experiment [19] can be described thus: ATG_PBREM_CIS: Attagene CIS-FACTORIAL HepG2 Assay for human Phenobarbital-responsive Enhancer Module (PBREM) (AID 2282955). Conditions: HepG2 PBREM cis-reporter, Attagene multiplexed transcription; actives raise or lower the signal. The gist of the method: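 HepG2 cells transiently transfected with multiple cis-regulated reporter transcription units; endogenous factor activity at the PBREM element measured as reporter mRNA 24 h after dosing, via RT-PCR and capillary electrophoresis of fluorescent fragments; bidirectional fitting versus DMSO.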

A short description of experiment [20]: ATG_ISRE_CIS: Attagene CIS-FACTORIAL HepG2 Assay for human Interferon Regulatory Factor 1 (IRF1) binding to an Interferon-Stimulated Response Element (ISRE) (AID 2282948). To be noted: HepG2 ISRE cis-reporter (Attagene), mRNA transcription readout; actives raise or lower the signal. The essentials: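 Transfected HepG2 (multiple reporter transcription units, cis elements) dosed 24 h. RNA → oligo(dT) RT → PCR → 6-FAM primer extension → HpaI → CE. DMSO = negative control/baseline.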

Heat shock factor protein 1 (Homo sapiens), sequence (Q00613 whole entry, looked up): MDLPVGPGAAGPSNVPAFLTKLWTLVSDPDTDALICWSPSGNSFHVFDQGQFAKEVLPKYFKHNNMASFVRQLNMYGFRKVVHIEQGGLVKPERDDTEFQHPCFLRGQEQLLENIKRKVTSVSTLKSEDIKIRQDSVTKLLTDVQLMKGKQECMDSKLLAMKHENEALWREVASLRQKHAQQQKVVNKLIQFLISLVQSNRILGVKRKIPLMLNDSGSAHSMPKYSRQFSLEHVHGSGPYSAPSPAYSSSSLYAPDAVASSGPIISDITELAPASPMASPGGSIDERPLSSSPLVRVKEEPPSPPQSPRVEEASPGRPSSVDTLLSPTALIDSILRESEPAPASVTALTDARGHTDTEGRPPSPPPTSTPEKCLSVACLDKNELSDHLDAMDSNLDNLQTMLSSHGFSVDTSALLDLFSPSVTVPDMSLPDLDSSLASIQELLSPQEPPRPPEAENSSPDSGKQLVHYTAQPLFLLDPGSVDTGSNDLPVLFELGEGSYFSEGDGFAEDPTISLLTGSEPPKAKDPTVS
Hepatocyte nuclear factor 3-beta (Homo sapiens), sequence (Q9Y261 whole entry, looked up): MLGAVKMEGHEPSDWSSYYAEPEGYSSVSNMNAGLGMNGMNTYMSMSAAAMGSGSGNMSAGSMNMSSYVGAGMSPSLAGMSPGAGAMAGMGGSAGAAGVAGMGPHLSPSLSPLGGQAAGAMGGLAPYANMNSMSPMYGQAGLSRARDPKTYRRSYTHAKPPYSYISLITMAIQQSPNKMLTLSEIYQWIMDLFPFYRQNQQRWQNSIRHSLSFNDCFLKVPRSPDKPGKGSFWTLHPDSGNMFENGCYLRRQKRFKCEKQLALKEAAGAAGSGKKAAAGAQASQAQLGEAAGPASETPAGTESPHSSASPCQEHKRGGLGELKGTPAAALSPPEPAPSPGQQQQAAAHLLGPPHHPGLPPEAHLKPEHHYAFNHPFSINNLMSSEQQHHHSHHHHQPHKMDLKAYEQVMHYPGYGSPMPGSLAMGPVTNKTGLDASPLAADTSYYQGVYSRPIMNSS
Bile acid receptor (Homo sapiens), sequence (Q96RI1 whole entry, looked up, the tested form may be a part): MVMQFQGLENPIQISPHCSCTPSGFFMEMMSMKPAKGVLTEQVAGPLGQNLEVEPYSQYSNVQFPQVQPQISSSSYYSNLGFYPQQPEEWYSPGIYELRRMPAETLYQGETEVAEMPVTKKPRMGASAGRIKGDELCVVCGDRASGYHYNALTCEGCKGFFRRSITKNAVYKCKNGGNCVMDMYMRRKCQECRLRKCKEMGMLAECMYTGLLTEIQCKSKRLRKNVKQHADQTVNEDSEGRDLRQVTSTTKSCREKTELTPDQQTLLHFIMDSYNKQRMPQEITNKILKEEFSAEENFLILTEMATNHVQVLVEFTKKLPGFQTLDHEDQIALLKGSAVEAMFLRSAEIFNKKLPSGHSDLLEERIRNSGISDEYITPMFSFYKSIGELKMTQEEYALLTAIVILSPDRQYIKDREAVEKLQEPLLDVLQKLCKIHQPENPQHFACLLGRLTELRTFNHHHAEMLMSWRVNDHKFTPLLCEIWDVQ

On to `CCCCCC/C=C\CCCCCCCC(=O)O`, for which the outcome in [1], in experiment [2], in [3], in [4], in experiment [5] and in experiment [6] was inactive. Besides, the outcome in [7], in experiment [8], in experiment [9], in experiment [10], in experiment [11] and in experiment [12] was inactive. For the same molecule, the call in experiment [13], in experiment [14], in experiment [15], in experiment [16], in [17] and in experiment [18] was inactive. For the same molecule, the result in experiment [19] was inactive.

For `Cc1cc(C)c(C)c(C)c1`, the result in experiment [1], in experiment [2], in experiment [3], in experiment [4], in experiment [5] and in experiment [6] was inactive. Also, the result in [7], in [8], in experiment [9], in experiment [10], in [11] and in experiment [20] was inactive. The molecule was called inactive in experiment [13], in experiment [14], in experiment [15], in experiment [16], in experiment [18] and in experiment [19].

A word on the AC50: it is the concentration at which the activity in the assay is half-maximal. With `C=CC(C)(CCC=C(C)C)OC(=O)C(C)C` (stereo not drawn), the result in experiment [1], in experiment [2], in experiment [3], in experiment [4], in experiment [6] and in [7] was inactive. Further, the outcome in [8], in experiment [9], in experiment [10], in experiment [12], in [20] and in [13] was inactive. For the same molecule, the call in experiment [14], in experiment [15], in [16], in experiment [17] and in experiment [18] was inactive. Further, the AC50 in experiment [5] is 32.1 µM (active).

Consider `CC(C)c1ccc2c(C(C)C)cc(C(C)C)c(S(=O)(=O)O)c2c1`, for which the outcome in [1], in [2], in experiment [3], in experiment [4], in experiment [6] and in [7] was inactive. The result in experiment [8], in [9], in experiment [10], in [12], in experiment [20] and in experiment [13] was inactive. In addition, the molecule was called inactive in experiment [14], in experiment [15], in experiment [16] and in experiment [17]. The AC50 was 49.7 µM (active) in experiment [5] and 21.1 µM (active) in experiment [18].
